High-throughput results (PubChem BioAssay)
AmpC inh detg – qHTS Inhibitors of AmpC Beta-Lactamase (assay with detergent); P00811; AmpC hydrolysis of nitrocefin, absorbance 480 nm, 0.01% Triton; Potency, µM (top dose mostly 114 µM), inactives show at the top dose activity change, negative = inhibition, actives largely listed as inhibitors; hit rate 0.041% among 370,000; AID 485294, 2010;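 further: 0% = no-compound wells and -100% = no-enzyme wells; nearly all actives have a fitted effect of over 25% in size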
Target sequence (P00811 whole entry, looked up): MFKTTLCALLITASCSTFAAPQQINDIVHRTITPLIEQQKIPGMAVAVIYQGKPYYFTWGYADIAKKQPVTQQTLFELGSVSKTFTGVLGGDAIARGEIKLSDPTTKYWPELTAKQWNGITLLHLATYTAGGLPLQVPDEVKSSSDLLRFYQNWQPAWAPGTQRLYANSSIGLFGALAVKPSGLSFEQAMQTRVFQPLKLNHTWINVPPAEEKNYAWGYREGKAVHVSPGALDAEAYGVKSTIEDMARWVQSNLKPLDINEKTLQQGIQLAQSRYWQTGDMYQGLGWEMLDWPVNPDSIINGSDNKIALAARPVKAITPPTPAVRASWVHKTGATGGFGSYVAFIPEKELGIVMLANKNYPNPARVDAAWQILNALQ
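20 mM phosphate pH 7.0 + 0.01% (detergent screen) or 0.0001% Triton X-100; 5.3 nM AmpC reagent; cpd preinc 15 min RT; nitrocefin (800 uM stock) to start; A480 q20 s × 4 min; Activity was normalised to no-enzyme and no-compound control wells.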
AmpC inh no detg – qHTS Inhibitors of AmpC Beta-Lactamase (assay without detergent); hit rate 0.52% among 330,000; AmpC nitrocefin hydrolysis, absorbance 480 nm, 0.0001% Triton; P00811; AID 485341, 2010; Potency, µM (highest dose often 57.1 µM), for inactives: at the highest dose activity change, negative = inhibition, hits mostly inhibitors;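 further: plate controls were no compound for no effect and no enzyme for full effect; nearly all actives have a fitted effect of over 20% in size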
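20 mM phosphate pH 7.0 + 0.01% (detergent screen) or 0.0001% Triton X-100; 5.3 nM AmpC reagent; cpd preinc 15 min RT; nitrocefin (800 uM stock) to start; A480 q20 s × 4 min; Activity was normalised to no-enzyme and no-compound control wells.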
AMA1-RON2 inh – qHTS for Inhibitors of AMA1-RON; Towards Development of Antimalarial Drug Lead: Primary Screen | Plasmodium falciparum AMA1 (3D7) - RON2 peptide interaction | AlphaScreen AMA1-biotinylated RON2 peptide binding | Potency, µM (highest dose often 58.2 µM), without a hit: at the highest dose activity change, negative = inhibition, usual class: inhibitors | hit rate 0.2% among 360,000;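 further: 0% = vehicle wells and -100% = peptide control; nearly all actives have a fitted effect of over 45% in size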
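AMA1 (3D7) with his tag at 25 nM final met compounds first, then biotinylated RON2 peptide at 25 nM; detection used donor plus acceptor beads, 10 µg/mL apiece, read by AlphaScreen after 30 min at room temperature.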
Sm TGR inh – qHTS Assay for the Inhibitors of Schistosoma Mansoni Peroxiredoxins; purified TGR, DTNB reduction, TNB absorbance 405 nm; Potency, µM (top dose mostly 114 µM), for inactives: top-dose activity change, negative = inhibition, most hits filed as inhibitors; hit rate 3% among 360,000; AID 485364, 2010; further: nearly all actives have a fitted effect of over 60% in size
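Kinetic colorimetric format: TGR-catalysed, NADPH-driven DTNB reduction monitored via TNB absorbance. Enzyme dispensed at 20 nM; compound exposure 15 min at room temperature before reaction start.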
FMDV inh – High Throughput Screening for Foot and Mouth Disease Virus Antivirals; Potency, µM (top dose mostly 57.9 µM), inactives show top-dose activity change, negative = inhibition, hits mostly inhibitors; hit rate 1.2% among 410,000; FMDV antiviral cell-based qHTS; AID 1159524, 2015; calls by dose curve; tested in HEK293T cells; further: read-out not given here; nearly all actives have a fitted effect of over 45% in size
* = called active by the depositor; ? = inconclusive; / = no result given; [ ] = another dose, or the depositor's remark. Compounds with a hit are over-represented: about 4.1% of the library has one in this group of screens. Unless noted, the call rests on the fitted dose curve; in most records, active means well fitted curve in the direction sought with a large enough effect; inconclusive means small, poorly fitted or top-dose-only effect, or another doubt; inactive means no such curve, though single readings can be large; an effect the other way counts as inactive or inconclusive. Unless noted, on the % scale 0 is the no-effect control and ±100 the full control effect; potency means the concentration at half of the fitted maximal effect.

SMILES	AmpC inh detg	AmpC inh no detg	AMA1-RON2 inh	Sm TGR inh	FMDV inh
Cc1cccnc1-c1cccc2c1OC(CNC(=O)C(=O)c1ccccc1)C2 (stereo not given)	/	/	/	/	-10%
Cc1cc(Nc2ccc(F)cc2C)n2nc(C)nc2n1	?	-3%	-2%	-1%	-7%
CCNc1nc(NCC)nc(N(C)/N=C/c2ccco2)n1	-7%	-22%	-8%	35µM*	-4%
O=C(NCc1ccco1)/C(=C/C=C/c1ccccc1)NC(=O)c1ccco1	-2%	-27%	-2%	25µM*	4%
COc1ccc(-c2nn(-c3ccccc3)cc2/C=C2/SC(=S)N(CCC(=O)O)C2=O)c(C)c1	9%	-15%	-11%	6%	32µM*
O=C(NC(=S)Nc1ccc(F)cc1)c1ccc2c(c1)OCCO2	?	-26%	51%	11µM*	0%
CC(C)CC(C(=O)NCCc1ccccc1)N1Cc2ccccc2C1=O (stereo not given)	-5%	/	/	-10%	5%
CCCn1c(CN(C)Cc2ccccc2)nc2c1c(=O)n(C)c(=O)n2C	-7%	25%	7%	-7%	7.9µM*
COc1cccc(C=C(C(C)=O)C(=O)c2ccccc2)c1	/	/	-3%	/	20µM*
CCOc1ccccc1Nc1ccnc2cc(Cl)ccc12	7%	-37%	11%	10%	-26%
Cc1ccc(C(=O)Nc2ccc(C(=O)OCc3cc(=O)n4ccsc4n3)cc2)cc1	7%	-10%	/	-2%	7%
CC(NC(=O)CCC(=O)Nc1ccccc1O)c1ccccc1 (stereo not given)	/	/	-2%	/	-2%
COc1ccc(CN2CCN(C(C)=O)CC2)cc1OC1CCN(C(=O)c2ccc3[nH]c(C)c(C)c3c2)CC1	/	/	/	/	-17%
O=[N+]([O-])c1c(Nc2ccc(O)cc2)cc(Cl)c2nonc12	-15%	-22%	-13%	0.32µM*	22µM*
Cc1cn(C)c(CC(=O)N2CCN(c3ccccc3F)CC2)c1C(=O)O	5%	/	/	-1%	-16%
CCN(CC)C(=O)C1CCCN(c2ncnc3c2cnn3-c2ccc(Cl)cc2)C1 (stereo not given)	?	239%	-9%	6%	20µM*
Cc1ccc(NC(=O)CN2C(=O)C3(SCC(=O)N3c3cccc(Cl)c3)c3ccccc32)cc1C (stereo not given)	4%	/	/	-6%	-11%
CCOc1ccccc1NC(=O)C1CCCN(S(=O)(=O)c2cccc3cccnc23)C1 (stereo not given)	-4%	5.6µM*	1%	5%	-24%
Oc1ccc(N=Nc2ccc3c(c2)OCCO3)c2ncccc12	0%	-19%	18%	-12%	4µM*
COc1ccc(NC(=O)CCCS(=O)(=O)c2nc(-c3ccc(OC)c(OC)c3)cc(C(F)(F)F)n2)cc1OC	?	/	/	?	32µM*
NS(=O)(=O)c1ccc(-c2ccc(/C=C3\C(=O)Nc4ccccc43)o2)cc1	?	-37%	/	-27%	/
Oc1ccccc1Oc1ncc(Br)c(N2CCOCC2)n1	-5%	-17%	3%	-4%	-29%
Cc1noc(C)c1C(=O)NNc1ccc(C(C)C)cc1	-3%	-4%	-12%	20µM*	-18%
Cc1cccc(N2CCN(CCCNc3ncnc4onc(-c5ccc(F)cc5)c34)CC2C)c1 (stereo not given)	-1%	/	/	-3%	?
O=C1C2ON(c3ccccc3)C(c3cccnc3)C2C(=O)N1Cc1ccccc1 (stereo not given)	?	44%	3%	40µM*	?
SMILES	AmpC inh detg	AmpC inh no detg	AMA1-RON2 inh	Sm TGR inh	FMDV inh
COc1ccc(Cn2c(SCc3ccc(C)cc3)nc3cc(OC)c(OC)cc3c2=N)cc1Cl	-7%	64%	-3%	1%	35µM*
O=C1C(=C(c2ccccc2)c2ccccc2)Nc2ccccc21	0%	-24%	25µM*	-23%	?
COCC(=O)Nc1cc(C(=O)N2CCCC(C(C)=O)C2)cc2nc(-c3ccccc3)n(C)c12 (stereo not given)	/	/	/	/	-8%
Cc1ccc(NC(=O)CN(C)C(=O)c2cccc(S(=O)(=O)N3CCc4ccccc4C3)c2)cc1	/	/	-9%	/	13%
COc1ccc(Cl)cc1NC(=O)c1ccc(CN2C(=O)CCn3nc(C)cc32)cc1	-1%	/	/	5%	-29%
Nc1cc(Cl)ccc1N1CCCCC1	3%	-18%	-1%	0%	-3%
COc1ccc(CNC(=O)CN2C(=O)c3cccnc3Oc3ccc(C)cc32)cc1	-2%	/	/	-10%	-21%
Cc1ccc(N=Nc2c(N)nn(-c3ccccc3)c2N)cc1	2%	-30%	-6%[2.32 µM]	0%	57%
C=CCC1(CC=C)CCCN1C(=O)CC1C(=O)NCCN1Cc1cccc(OC)c1 (stereo not given)	2%	128%	25%	?	-25%
CCOC(=O)N1CCN(Cc2ccc3c(c2)CN(C(=O)c2cc(-c4ccccc4)no2)CCO3)CC1	/	/	/	/	25µM*
O=S(=O)(c1ccc(F)cc1)c1snnc1-c1ccccc1	2%	113%	-13%	35µM*	?
Cn1cccc1Cc1nnc(SCC(=O)NCc2ccco2)n1CCc1ccccc1	0%	54%	8%	50µM*	15%
Cc1cc(Cl)ccc1OCC(=O)N(Cc1ccco1)c1c(N)n(Cc2ccccc2)c(=O)[nH]c1=O	/	/	0%	/	-26%
Cc1ccc(-c2nc3ccccc3[nH]2)cc1NC(=O)COc1ccccc1[N+](=O)[O-]	1%	/	/	9%	0%
COc1ccc(CNC(=O)C2CCN(C(=O)c3ccc(-n4ccc5ccccc54)s3)CC2)cc1	2%	/	/	-9%	?
CCOC(=O)C1=C(C)N(C[C@@H]2CC[C@@H](Cc3ccc(-c4ccccc4)cc3)O2)C(=O)NC1c1ccc(SCc2ccco2)c([N+](=O)[O-])c1 (stereo not given in full)	/	7.9µM*	-18%	/	-13%
CCN1C(=O)C(=Cc2cccc(OC)c2Oc2ccc([N+](=O)[O-])cc2[N+](=O)[O-])SC1=S	-9%	-31%	-1%	-21%	13µM*
Cn1c(SCC(=O)c2cc(Cl)c(Cl)s2)nnc1-c1ccco1	-1%	-21%	4%	25µM*	17%
O=C(NCc1ccco1)/C(=C\c1ccco1)NC(=O)c1ccco1	-2%	-15%	0%	8.9µM*	-11%
COc1ccc(OC)c(NC(=O)c2cccn2-c2nnc(N3CCCCC3)s2)c1	0%	/	/	1%	16%
O=C(O)c1cccc(Nc2ccc([N+](=O)[O-])c3nonc23)c1	-10%	-17%	?	-28%	8%
